The list is not random: actives were taken first. Their share in the collection is about 6.7%.
T cruzi growth = T. cruzi intracellular proliferation inhibitors, primary screen, cell-based, beta-gal Tulahuen parasites, NIH3T3 host, luminescence; AID 624255, 2012; 5.9% of 77,000 active; inhibition, % at 8.34 µM; T. cruzi beta-gal in NIH3T3, GalScreen luminescence, 90 h;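 active = mean inhibition above about 93%, with at least 55% of replicates each passing it, limit read from the data, passing the limit was not always enough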
C diff HTS = C. difficile growth inhibitors, primary screen, HTS | 0.25% of 86,000 active | AID 1259249, 2017 | growth activity, negative = inhibition, % at 16 µg/mL (by protocol) | Clostridium difficile clinical isolate growth, OD600, 24 h; stronger effect = lower value;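 active = mean growth activity at or below -80% and every replicate also at or below -80%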;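 also: 0% = DMSO wells and -100% = levofloxacin 16 µg/mL wells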
Pf Dd2 inh = P. falciparum Dd2 growth inhibitors, primary screen, SYBR Green fluorescence, single dose replicates. 72 h; stronger effect = lower value. AID 1159554, 2015. 2.3% of 94,000 active. activity change, % at 10 µM; in the data active = activity change below about -80%
Starred values were filed as active, the others as inactive; . = not tested or not shown; ! = not active in a repeat.

SMILES | T cruzi growth | C diff HTS | Pf Dd2 inh
CO[C@H]1CN(C)C(=O)c2cc(NC(=O)CC(F)(F)F)ccc2OC[C@H](C)N(CC2CC2)C[C@H]1C | . | 4 | 34
COc1ccc(NC(=O)N(C)C[C@H]2OCCCC[C@H](C)Oc3ccc(NC(=O)c4ccccc4)cc3C(=O)N([C@H](C)CO)C[C@H]2C)cc1 | . | -2 | -95*
C[C@@H]1CN([C@@H](C)CO)S(=O)(=O)c2ccc(C#Cc3ccncc3)cc2O[C@H]1CN(C)S(=O)(=O)c1ccc(F)cc1 | 90 | 2 | -86*
C[C@H]1CCCCO[C@@H](CN(C)C(=O)C2CCCCC2)[C@@H](C)CN([C@@H](C)CO)C(=O)c2cc(NC(=O)CCC(F)(F)F)ccc2O1 | -7 | -4 | -82*
CCC(=O)NC[C@H]1[C@H](c2ccc(C3=CCCC3)cc2)[C@H](CO)N1C(=O)C1CC1 | 52 | -2 | -5
C[C@@H]1CN([C@@H](C)CO)C(=O)Cc2cc(NC(=O)Nc3ccc4c(c3)OCO4)ccc2O[C@H]1CN(C)CC1CCCCC1 | 69 | 6 | 3
CC(C)NC(=O)Nc1ccc2c(c1)C(=O)N([C@@H](C)CO)C[C@@H](C)[C@@H](CN(C)Cc1ccc3c(c1)OCO3)OCCCC[C@@H](C)O2 | 77 | -6 | -20
O=C(C[C@H]1C[C@@H]2c3cc(NC(=O)C4CCOCC4)ccc3O[C@@H]2[C@H](CO)O1)NCc1ccccn1 | 21 | 1 | -5
C[C@@H]1CN([C@H](C)CO)C(=O)c2cccc(NC(=O)c3nc4ccccc4s3)c2O[C@@H]1CN(C)Cc1ccc(C(=O)Nc2ccccc2N)cc1 | 90 | . | -88*
COc1cccc(C#Cc2ccc3c(c2)O[C@@H](CN(C)C(=O)c2ccccn2)[C@H](C)CN([C@H](C)CO)S3(=O)=O)c1 | 119* | -3 | -79
Cn1cnc(S(=O)(=O)N2CC[C@@H]3[C@H]2c2cc(-c4ccc(F)cc4)ccc2N[C@@H]3CO)c1 | 62 | -6 | -12
CO[C@@H]1CN(C)C(=O)c2cc(NC(=O)C3CCCC3)ccc2OC[C@H](C)NC[C@@H]1C | -46 | . | .
COc1cccc(CN2CC3(CCN(Cc4ccccn4)CC3)c3c([nH]c4cc(OC)ccc34)[C@H]2CO)c1 | . | 5 | -84*
O=C(Nc1ccccc1F)N1CCCCN2[C@H](CO)[C@@H](c3ccc(C#Cc4ccccc4)cc3)[C@H]2C1 | 89 | 9 | -72
O=C(c1cnccn1)N1CC(=O)N2[C@@H](CO)[C@@H](c3ccc(C#CCc4ccccc4)cc3)[C@@H]2C1 | . | -10 | -83*
C[C@@H]1CN([C@H](C)CO)C(=O)c2cc(NC(=O)Nc3ccc(F)cc3)ccc2O[C@@H](C)CCCCO[C@H]1CN(C)C | 40 | -1 | 2
O=C(c1cccnc1)N1CC2(C1)[C@@H](c1ccccc1)[C@@H](CO)N2C(=O)c1cccnc1 | . | -1 | -11
C[C@@H]1CCCCO[C@@H](CN(C)C(=O)Nc2cccc3ccccc23)[C@@H](C)CN([C@@H](C)CO)C(=O)c2cc(NC(=O)Nc3ccc(C(F)(F)F)cc3)ccc2O1 | . | 6 | -91*
CCCNC(=O)[C@H]1[C@H](CO)[C@H]2Cn3c(cccc3=O)[C@H]2N1CC1CCCCC1 | 10 | -1 | 6
CCCN(C)C[C@@H]1Oc2ncc(-c3ccccc3)cc2C(=O)N([C@H](C)CO)C[C@H]1C | . | . | -35
COc1ccccc1C#Cc1ccc([C@H]2[C@H](C#N)N(C(=O)C3CC3)[C@H]2CO)cc1 | 95 | 5 | -37
C[C@H](CO)N1C[C@H](C)[C@H](CN(C)C(=O)[C@H](C)c2ccccc2)OCc2ccccc2-c2c(n(C)c3ccccc23)C1=O | . | 5 | -91*
C[C@H]1CN([C@@H](C)CO)C(=O)c2cccc(NC(=O)Nc3ccc(F)cc3)c2O[C@H]1CN(C)Cc1ccc(C(=O)Nc2ccccc2N)cc1 | . | 13 | -71
CN1c2ccc(-c3ccccc3)cc2[C@H]2[C@H](CCN2S(=O)(=O)c2ccccc2F)[C@H]1CO | -9 | 1 | -3
C[C@H](CO)N1C[C@H](C)[C@H](CN(C)C(=O)Nc2ccc3c(c2)OCO3)Oc2ncc(-c3cc4ccccc4o3)cc2C1=O | . | 2 | -71
SMILES | T cruzi growth | C diff HTS | Pf Dd2 inh
CN(C)C(=O)c1ccc(-c2cccc(-c3nc(C(=O)NC4CCCC4)cc4c3[C@@H](CCO)N([S@](=O)C(C)(C)C)C4)c2)cc1 | 72 | . | -74
Cc1noc(C)c1NC(=O)Nc1ccc2c(c1)C(=O)N([C@@H](C)CO)C[C@H](C)[C@@H](CN(C)C(=O)Cc1ccccc1)OCCCC[C@@H](C)O2 | 45 | -1 | -42
C[C@@H]1CN([C@@H](C)CO)C(=O)c2cc(NS(=O)(=O)c3ccc(F)cc3)ccc2O[C@@H](C)CCCCO[C@@H]1CN(C)C(=O)Nc1ccc(C(F)(F)F)cc1 | . | -1 | -88*
CN(C)C(=O)[C@@H]1[C@@H](CO)[C@@H]2Cn3c(ccc(C4=CCCC4)c3=O)[C@H]1N2CC1CCCC1 | . | 2 | 28
COc1cccc(C#Cc2ccc([C@@H]3[C@H](CO)N4C(=O)CN(C(=O)Cc5cccnc5)C[C@@H]34)cc2)c1 | . | -2 | -36
C[C@H](CO)N1C[C@H](C)[C@@H](CN(C)S(=O)(=O)c2ccccc2F)Oc2ncc(C#Cc3ccccc3)cc2C1=O | 87 | 2 | -53
COc1cccc(NC(=O)N2CC(=O)N3[C@H](CO)[C@@H](c4ccc(C#CCC5CCCC5)cc4)[C@H]3C2)c1 | . | 62 | -91*
COc1ccc(CN(C)C[C@@H]2OCCCC[C@@H](C)Oc3ccc(NC(=O)Nc4ccc(F)cc4)cc3C(=O)N([C@H](C)CO)C[C@@H]2C)cc1 | 47 | 4 | -10
COc1cccc(-c2ccc3c(c2)[C@H]2[C@H](CCN2C(=O)C2CCCC2)[C@@H](CO)N3)c1 | . | 3 | -83*
C[C@@H]1CCCCO[C@H](CN(C)Cc2ccc(C(=O)O)cc2)[C@H](C)CN([C@H](C)CO)C(=O)c2cc(NC(=O)Nc3cccc4ccccc34)ccc2O1 | 22 | -3 | -53
C[C@H]1CCCCO[C@H](CN(C)S(=O)(=O)c2ccccc2)[C@@H](C)CN([C@@H](C)CO)C(=O)c2cc(NS(=O)(=O)c3cccs3)ccc2O1 | 61 | -2 | .
COc1ccc2c3c(n(C)c2c1)[C@@H](CO)NCC31CCN(CC2CCCCC2)CC1 | . | -1 | -82*
CN(C)C(=O)c1ccc(-c2ccc3n(c2=O)C[C@@H]2[C@@H](CO)[C@H](C(=O)NCCc4ccccc4)N[C@H]32)cc1 | 26 | 4 | .
O=C(Nc1cccc(Cl)c1)N1[C@@H]2CNC[C@H]1C2c1ccc(/C=C/c2ccccc2)cc1 (stereo partly specified) | . | -95*! | -68
COc1ccc(-c2ccc3c(c2)[C@H]2[C@H](CCN2C(=O)C2CCCC2)[C@H](CO)N3C)cc1 | . | -5 | -85*

High-throughput results (PubChem BioAssay)
